Laboratory results as given in PubChem BioAssay (NCI).
Several values for one entry are separate records, joined by “and”; a condition that tells them apart may be missing. Equal entries are not always repeated. This is part of a sample that, as a whole, favours compounds with a hit. Of some 83,000 tested, about 20% had one in any assay.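 Negative percent growth values reflect cell death: -40 means 40% of the cells present at the start died, and -100 means all died.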 Activity calls are given as the source filed them. Rule for the calls: active = growth percent below 10; inactive = the rest.

How the values were obtained:
Test in all cases: NCI-60 one-dose screen, 48 h (100 = growth as untreated, 0 = no growth, -100 = all killed)
HT29 colon = conditions: 10 µM
SNB-75 CNS = conditions: 10 µM
SNB-19 CNS = conditions: 10 µM
PC-3 prostate = conditions: 10 µM
SK-MEL-5 melanoma = conditions: 10 µM
UACC-62 melanoma = tested on: UACC-62 melanoma
LOX IMVI melanoma = conditions: 10 µM
SK-MEL-28 melanoma = conditions: 10 µM
SK-MEL-2 melanoma = conditions: 10 µM
U251 CNS = conditions: 10 µM

Row | Compound | growth (HT29 colon) | growth (SNB-75 CNS) | growth (SNB-19 CNS) | growth (PC-3 prostate) | growth (SK-MEL-5 melanoma) | growth (UACC-62 melanoma; 10 µM) | growth (LOX IMVI melanoma) | growth (SK-MEL-28 melanoma) | growth (SK-MEL-2 melanoma) | growth (U251 CNS) | growth (UACC-62 melanoma; 100 µM) | growth (UACC-62 melanoma; 25 µM)
1 | O=C(NC(=S)Nc1ccccn1)c1ccccc1 | 87.5% (inactive) | 74.8% (inactive) | 95.4% (inactive) | 77.9% (inactive) | 93.3% (inactive) | 93.1% (inactive) | 94.9% (inactive) | 152% (inactive) | 127% (inactive) |  |  | 
2 | CCOC(=O)[C@]1(Br)CC[C@@]1(Br)C(=O)OCC | 83.1% (inactive) | 92.4% (inactive) | 106% (inactive) | 97.3% (inactive) | 103% (inactive) | 77.9% (inactive) | 82.5% (inactive) | 110% (inactive) | 91.7% (inactive) |  |  | 
3 | NCc1c(O)ccc2ccccc12 | 103% (inactive) | 73.5% (inactive) |  | 84.9% (inactive) | 86.3% (inactive) | 95.4% (inactive) | 101% (inactive) | 105% (inactive) | 98.2% (inactive) | 103% (inactive) |  | 
4 | O=C(CNS(=O)(=O)Cc1ccccc1)NNc1ccccc1 | 81.5% (inactive) | 76.8% (inactive) | 88.3% (inactive) | 63.2% (inactive) | 47.5% (inactive) | 14.9% (inactive) |  | 94% (inactive) | 97.1% (inactive) |  |  | 
5 | C=C(C)[C@@H]1CCc2c(O)c(O)c(=O)cc(C)c2C1 |  |  |  |  |  |  |  |  |  |  | -52.3% (active) and -85% (active) | 
6 | N#CC(=C1C=CC(=NO)C=C1)c1ccccc1 | 1.57% (active) | -1.66% (active) | 59.6% (inactive) | 3.44% (active) | 2.56% (active) |  | -6.53% (active) | 76.3% (inactive) | 41.1% (inactive) |  |  | 
7 | COc1cccc(C(c2cc3c(cc2O)OCO3)N2CCOCC2)c1OC (stereo unspecified) | 106% (inactive) | 91.2% (inactive) | 98.5% (inactive) | 95.7% (inactive) | 99.1% (inactive) | 95.3% (inactive) | 97.3% (inactive) |  | 101% (inactive) |  |  | 
8 | O=Nc1ccc(Nc2ccccc2)cc1 | 95.1% (inactive) | 80.4% (inactive) | 98.3% (inactive) | 82.8% (inactive) | 87.9% (inactive) | 96.9% (inactive) | 23.5% (inactive) | 120% (inactive) | 109% (inactive) |  |  | 
9 | CO[C@@]12[C@H](COC(N)=O)C3=C(C(=O)C(C)=C(N)C3=O)N1C[C@@H]1N[C@@H]12 |  |  |  |  |  |  |  |  |  |  |  | -83.6% (active) and -100% (active)
10 | COc1cc2c(cc1C[N+](C)(C)CSc1ccccc1)-c1ccccc1CC2 |  |  |  |  |  |  |  |  |  |  | -96.4% (active) and -92.3% (active) | 
11 | O=C1C=CC(=O)N1c1ccc(N2C(=O)C=CC2=O)cc1 | 105% (inactive) | 95.6% (inactive) |  | 112% (inactive) | 103% (inactive) | 96.5% (inactive) | 85% (inactive) | 135% (inactive) | 108% (inactive) |  |  | 
12 | O=[N+]([O-])c1cc(S(=O)(=O)Nc2ccccc2)ccc1Cl | 101% (inactive) | 69.3% (inactive) | 95.5% (inactive) | 94.3% (inactive) | 92.8% (inactive) | 84.7% (inactive) | 77.6% (inactive) | 102% (inactive) | 93.3% (inactive) |  |  | 
13 | O=C1c2cccc3cc([N+](=O)[O-])cc(c23)C(=O)N1CCN1CCCC1 | 2.59% (active) | -15.1% (active) | -0.129% (active) | 14.4% (inactive) | -88.6% (active) | -66.1% (active) | -65.9% (active) | -36.5% (active) | 4.73% (active) |  |  | 
14 | Clc1c(Cl)c(Cl)c2c(nnn2C2CCCO2)c1Cl (stereo unspecified) |  |  |  |  |  |  |  |  |  |  | -55.3% (active) and -99.6% (active) | 
15 | CC1CCC2(C(=O)O)CCC3(C)C(=CCC4C5(C)CC(O)C(O)C(C)(CO)C5C(O)CC43C)C2C1C (stereo unspecified) | 110% (inactive) | 91.8% (inactive) | 98.7% (inactive) | 97.5% (inactive) | 4.98% (active) | 104% (inactive) | 107% (inactive) |  | 104% (inactive) |  |  | 
16 | O=C(CCc1ccccc1)ON1C(=S)C(c2ccccc2)(c2ccccc2)N=C1Sc1ccccc1 |  |  |  |  |  |  |  |  |  |  | 10.7% (inactive) and 0.462% (active) | 
17 | COc1ccc(N)c2c1C(=O)c1ccccc1C2=O | 93.6% (inactive) | 95.6% (inactive) | 101% (inactive) | 89.6% (inactive) |  | 94.3% (inactive) | 104% (inactive) | 128% (inactive) | 99.5% (inactive) |  |  | 
18 | O=C1c2ccccc2CCC1(Br)Br | 12% (inactive) | 56.6% (inactive) | 89.4% (inactive) | 54.5% (inactive) |  | 32.1% (inactive) |  | 56.5% (inactive) |  |  |  | 
19 | COc1ccc(C(C#N)=C2C=CC(=NO)C=C2)cc1 |  | 91.6% (inactive) | 111% (inactive) | 50.4% (inactive) | 80.3% (inactive) | 66.3% (inactive) | 59.5% (inactive) | 106% (inactive) |  |  |  | 
20 | N#CC(=S)Nc1cccc(Cl)c1 |  |  |  |  |  |  |  |  |  |  | 1.5% (active) and -86.8% (active) | 
21 | Cc1cc(C)c(N2C(=O)CC(Sc3ccccc3N)C2=O)c(C)c1 (stereo unspecified) | 66.2% (inactive) | 55.7% (inactive) | 83.1% (inactive) | 68.4% (inactive) |  | 60.8% (inactive) | 69.9% (inactive) | 60.7% (inactive) | 88.5% (inactive) |  |  | 
22 | Cc1c(-c2ccccc2)[nH]c2ccccc12 | 103% (inactive) | 89.9% (inactive) | 110% (inactive) | 87.8% (inactive) |  | 96.3% (inactive) | 81.5% (inactive) | 121% (inactive) | 115% (inactive) |  |  | 
23 | CC[C@@]1(OC(=O)CN(C)C)C(=O)OCc2c1cc1n(c2=O)Cc2cc3c(N)cccc3nc2-1 | 4.94% (active) | -10.5% (active) | 11.2% (inactive) | 18% (inactive) |  | -77.8% (active) | -39.3% (active) | 16.5% (inactive) | -17.4% (active) |  |  | 
24 | Cc1cc(N=C2C=CC(=[N+](C)C)C=C2)c(N)cc1N | 93.8% (inactive) | 102% (inactive) | 87.3% (inactive) |  | 90% (inactive) | 89.8% (inactive) | 79% (inactive) | 103% (inactive) | 106% (inactive) |  |  | 
25 | Nc1nc(N)c2cc(Sc3ccc4ccccc4c3)ccc2n1 | 9.75% (active) | 53.5% (inactive) | 35.7% (inactive) | 35.6% (inactive) | 23.4% (inactive) | 27.3% (inactive) | 21% (inactive) | 61.7% (inactive) | 75.3% (inactive) |  |  | 
26 | CN(C)c1ccc(/C=C/c2ccnc3ccccc23)cc1N | 58.5% (inactive) | 85.8% (inactive) | 80.2% (inactive) | 60.4% (inactive) | 13.6% (inactive) | 63.3% (inactive) | 71.4% (inactive) | 83.8% (inactive) | 67.5% (inactive) |  |  | 
